# MsrA act: bovine methionine sulfoxide reductase A activation; purified bovine MsrA, absorbance read-out; activation, % at 10.6 µM; hit rate 0.3% among 360,000; AID 602163; in the data active = activation above about 7.5%
# PLCg1 inh: blocks human PLC-gamma1 enzyme activity. inhibition, % at 12.2 µM. P19174. AID 720700. hit rate 0.84% among 370,000. purified PLC-gamma1, fluorogenic substrate, fluorescence; in the data active = inhibition above about 9.5%
# MsrA inhibitor: inhibitors of bovine MsrA | purified bovine MsrA, absorbance read-out | inhibition, % at 15.5 µM | hit rate 0.75% among 360,000 | AID 651718; in the data active = inhibition above about 4.5%
# PLCb3 inh: blocks human PLC-beta3 enzyme activity; Q01970; Purified PLC-beta3, fluorogenic substrate, fluorescence; inhibition, % at 12.2 µM; hit rate 0.18% among 370,000; AID 720704
# Target sequence (Q01970 whole entry, looked up): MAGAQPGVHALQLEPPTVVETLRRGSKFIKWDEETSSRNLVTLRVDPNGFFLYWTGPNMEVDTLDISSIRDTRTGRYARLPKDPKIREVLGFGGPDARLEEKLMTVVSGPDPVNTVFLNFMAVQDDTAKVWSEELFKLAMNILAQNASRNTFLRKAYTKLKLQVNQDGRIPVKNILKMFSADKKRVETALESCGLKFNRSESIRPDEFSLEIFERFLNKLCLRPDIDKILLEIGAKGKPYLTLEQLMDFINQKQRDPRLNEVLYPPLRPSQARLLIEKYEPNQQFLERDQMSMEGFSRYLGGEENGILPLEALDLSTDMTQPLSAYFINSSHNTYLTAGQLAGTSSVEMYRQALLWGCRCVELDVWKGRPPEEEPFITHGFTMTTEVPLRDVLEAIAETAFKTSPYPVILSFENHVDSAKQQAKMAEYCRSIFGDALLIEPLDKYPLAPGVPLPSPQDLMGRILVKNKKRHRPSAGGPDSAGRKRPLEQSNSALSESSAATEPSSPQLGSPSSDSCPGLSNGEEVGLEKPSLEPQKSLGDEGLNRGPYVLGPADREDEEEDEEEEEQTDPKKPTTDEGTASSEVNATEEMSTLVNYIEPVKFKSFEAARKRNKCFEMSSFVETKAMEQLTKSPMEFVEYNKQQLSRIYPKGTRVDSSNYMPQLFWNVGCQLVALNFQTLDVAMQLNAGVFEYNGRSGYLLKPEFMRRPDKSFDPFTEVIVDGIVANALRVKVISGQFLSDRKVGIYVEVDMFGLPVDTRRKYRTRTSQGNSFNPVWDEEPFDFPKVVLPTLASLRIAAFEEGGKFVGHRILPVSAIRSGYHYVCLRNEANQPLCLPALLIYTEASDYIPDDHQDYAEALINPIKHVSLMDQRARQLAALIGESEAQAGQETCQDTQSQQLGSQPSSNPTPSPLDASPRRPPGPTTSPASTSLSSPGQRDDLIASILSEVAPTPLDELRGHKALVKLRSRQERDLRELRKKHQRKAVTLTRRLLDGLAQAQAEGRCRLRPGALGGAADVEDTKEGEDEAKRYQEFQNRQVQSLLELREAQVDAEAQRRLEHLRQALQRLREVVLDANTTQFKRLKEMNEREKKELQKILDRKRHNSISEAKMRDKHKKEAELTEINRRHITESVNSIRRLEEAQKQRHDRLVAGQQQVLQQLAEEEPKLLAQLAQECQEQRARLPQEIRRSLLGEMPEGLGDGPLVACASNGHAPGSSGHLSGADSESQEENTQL
# PLCg1 ctr: PLC-gamma1 inhibition, counter-screen for PLC-beta3 hits. shares compounds with PLCg1 inh. inhibition, % at 12.3 µM. AID 743258. purified PLC-gamma1, fluorogenic substrate, fluorescence. hit rate 3.1% among 3,300; in the data active = inhibition above about 9.5%
# PLCbeta3 conf: human PLC-beta3 inhibition, confirmation; inhibition, % at 12.3 µM; AID 743261; purified PLC-beta3, fluorogenic substrate fluorescence; shares compounds with PLCg1 inh; hit rate 1% among 3,300
# Hits are given with their value; 0 = inactive; - = not tested or not shown. Shown are actives, neighbours in structure and some others; about 1.9% of the full set was active somewhere. Cut-off read from the data, not from the text of the source, unless noted: active = inhibition above about 11%; inactive = the rest.
SMILES,MsrA act,PLCg1 inh,MsrA inhibitor,PLCb3 inh,PLCg1 ctr,PLCbeta3 conf
CC(C)Oc1ccc(C(=O)Nc2ccc(NC(=O)c3ccco3)c(Cl)c2)cc1,0,0,0,15,0,0
Cc1ccc(C(=O)n2nc(-c3cccnc3)nc2N)cc1,0,0,0,0,-,-
CCOC(=O)c1cnn(-c2ccccc2)c1N,0,0,0,0,-,-
CN1[C@H](Cc2ccccc2)COc2cccc(F)c2S1(=O)=O,-,0,-,0,-,-
CCCCCCCCN1C(=O)[C@@H](CC(=O)NCc2cccs2)C[C@@]2(C(=O)OC)C1=C[C@H](C1CCCC1)O[C@@H]2C,-,0,0,0,-,-
O=S(=O)(Nc1ccc(C(O)(C(F)(F)F)C(F)(F)F)cc1)c1cccc2cccnc12,0,10,0,0,0,0
CCCC[C@H]1C2CC(OC(=O)Nc3cccc(F)c3)C(C2)[C@H]2CCCCN21 (stereo partly specified),-,0,-,0,-,-
CC(NC(=O)c1ccco1)c1nc(-c2ccccc2)no1 (stereo unspecified),0,0,0,0,-,-
O=C(C[n+]1ccc(Cc2ccccc2)cc1)Nc1ccc([N+](=O)[O-])cc1Cl,0,0,0,0,-,-
Cc1ccc(C2NC(=O)c3n[nH]c(C(C)C)c32)cc1 (stereo unspecified),-,0,0,0,-,-
COC(=O)C1=C(C)N(C)C(=NCc2cccc(C(F)(F)F)c2)NC1c1cccc(F)c1 (stereo unspecified),-,0,0,0,-,-
COC(=O)COc1cc(OCC(=O)OC)c2c(-c3ccccc3)cc(=O)oc2c1,0,0,0,0,-,-
CC(C)C(NC(=O)OCc1ccccc1)C(=O)NCC(=O)OC(C)(C)C (stereo unspecified),0,0,0,15,0,0
COc1ccc(C2C(C(=O)NCc3ccccn3)CCC(=O)N2c2cc(OC)c(OC)c(OC)c2)cc1 (stereo unspecified),0,10,0,0,0,0
CCOC(=O)c1csc(NNC=O)n1,0,0,0,11,0,0
CCOC(=O)[C@@]12CCCC3=C1N(CCC3)C(=O)[C@H]2CC(=O)NCc1ccc(OC)c(OC)c1,-,0,-,0,-,-
CC(C)S(=O)(=O)N[C@@H]1c2cc3c(cc2[C@H](c2ccccc2)[C@H]1C)OCO3,-,0,0,0,-,-
CCCCCC/C(C)=C1/SC(=S)NC1=O,0,0,0,0,-,-
CCCC/C=C1/[C@@H](C(C)C)N(Cc2ccc3c(c2)OCO3)C2=N[C@H](c3ccccc3)CC(=O)N21,-,0,-,11.1,0,0
CN(C)S(=O)(=O)Oc1ccccc1C(=O)Nc1ccc(F)cc1F,0,0,0,0,-,-
O=C(NCCc1ccccc1)C1CCCN1S(=O)(=O)c1ccc(F)cc1 (stereo unspecified),0,0,0,12,0,0
COc1cccc(NC(=S)NC(=O)/C=C/c2ccco2)c1,0,0,0,0,-,-
COc1ccc(/C=N/Nc2nnc(Cc3ccc(OC)c(OC)c3)c(=O)[nH]2)cc1,0,13.8,0,0,0,0
NC(=O)c1ccc(NS(=O)(=O)c2ccc(Br)s2)cc1,0,9.7,0,0,0,0
CCc1ccccc1NC(=O)CN(C)C(=O)COC(=O)c1cccnc1Cl,0,10,0,0,0,0
SMILES,MsrA act,PLCg1 inh,MsrA inhibitor,PLCb3 inh,PLCg1 ctr,PLCbeta3 conf
Cc1ccc(Nc2nc(Oc3ccc(=O)[nH]n3)nc(N(C)C)n2)cc1,0,10.0,0,0,0,0
CCCCNC(=O)C1(C)CCCCCN1Cc1cc2ccccc2o1 (stereo unspecified),0,0,0,0,-,-
Clc1cc(Cl)c2nc(N3CCCC3)sc2c1,0,12,0,0,0,0
Cc1[nH]n(-c2ccccc2)c(=O)c1C(c1ccc(O)c([N+](=O)[O-])c1)c1c(C)[nH]n(-c2ccccc2)c1=O,0,22,0,0,0,0
CCN(CC)CCCNC(=O)C1CCC(=O)N(c2ccc(OC)cc2)C1c1ccc(F)cc1 (stereo unspecified),0,12,0,0,0,0
O=C(C1CCN(S(=O)(=O)N2CCOCC2)CC1)N1CCOCC1,0,0,0,0,-,-
Cc1cc(C)cc(N(CCC#N)C(=O)CSc2nc3ccccc3c(=O)[nH]2)c1,0,9.8,0,0,0,0
CC1CCCCN1C(=O)c1ccc(CNC(=O)c2cccc(Br)c2)cc1 (stereo unspecified),-,0,-,0,-,-
CC1=C(C(=O)N2CCOCC2)CC(CC(=O)NCC2CCCCC2)C(=O)N1Cc1ccc(C(C)(C)C)cc1 (stereo unspecified),0,0,0,0,-,-
Cc1ccc(F)cc1NC(=O)c1ccc(NS(=O)(=O)c2ccc(Br)s2)cc1,0,0,0,0,-,-
S=C(NCc1ccco1)Nc1cc(-c2ccccc2)[nH]n1,0,9.6,0,0,0,0
COc1ccc(S[C@]2(C(=O)N3CCN(c4ncccn4)CC3)CC(=O)N(C(=O)Nc3ccc(C)c(Cl)c3)[C@@H]2c2ccc(OC)cc2)cc1,-,0,-,0,-,-
COC(=O)c1ccc(N2C(=O)C3CC=CC(C)C3C2=O)cc1 (stereo unspecified),0,10,0,0,0,0
CCOc1ccc(C)cc1S(=O)(=O)Nc1cccnc1,0,9.8,0,0,0,0
Cc1cccn2cc(CNC(=O)c3ccco3)nc12,0,0,0,11.1,0,0
COc1ccc(-n2c(C)cc(/C=C3/SC(=S)N(C)C3=O)c2C)cc1,0,11,0,0,0,0
CCOC(=O)c1c(Nc2ccc(OC)cc2)n[nH]c1C,-,0,0,0,-,-
c1ccc(-n2nnnc2OCCOc2nnnn2-c2ccccc2)cc1,0,13.6,0,0,0,0
COc1ccc(C(C[N+](=O)[O-])c2c(C)[nH]n(-c3ccccc3)c2=O)cc1 (stereo unspecified),0,10,0,0,0,0
Cc1ccccc1-c1ccc2c(c1)O[C@H](CN(C)C(=O)C1CC1)[C@@H](C)CN([C@@H](C)CO)S2(=O)=O,0,0,0,0,-,-
CCOC(=O)C1CCCN(C(=O)c2cccc(S(=O)(=O)N(Cc3ccccc3)c3ccccc3OC)c2)C1 (stereo unspecified),0,9.7,0,0,0,0
CS(=O)(=O)N1CCN(c2ccccc2NC(=O)c2ccc([N+](=O)[O-])o2)CC1,0,9.9,0,0,0,0
Cc1ccc(N2C(=O)c3ccccc3C2C(=O)c2cc(C)ccc2O)cc1 (stereo unspecified),0,0,0,0,-,-
COc1ccc(NS(=O)(=O)c2cccc(C(=O)NNC(=O)COc3ccccc3)c2)cc1,0,9.6,0,0,0,0
CC(C)NC(=S)N/N=C/c1cccs1,0,11,0,0,0,0
SMILES,MsrA act,PLCg1 inh,MsrA inhibitor,PLCb3 inh,PLCg1 ctr,PLCbeta3 conf
CC1=C(C(=O)OCc2ccccc2)N2C(=O)[C@@H](NC(=O)COc3ccccc3)[C@H]2SC1,0,0,0,0,-,-
S=C(NCCN1CCOCC1)N/N=C/c1ccccc1,0,0,0,0,-,-
CC(C)(C)NC(=O)c1cccc2c1OC(C)(C)C2,0,16,0,0,0,0
CC(Sc1ccc2c(c1)OCCO2)C(=O)Nc1ccc(N2CCOCC2)cc1 (stereo unspecified),0,13,0,0,0,0
O=C(/C=C/c1ccco1)NC(=S)Nc1cccc(C(=O)O)c1,0,19,0,0,19,0
CCN1CCN(C(CNS(=O)(=O)c2ccc(Br)cc2)c2cccnc2)CC1 (stereo unspecified),0,0,0,0,-,-
O=C(CSc1ccc(F)cc1)NC(=O)NCc1ccccc1,0,10,0,0,0,0

# Screens as filed in PubChem.
